From the supplement of paper PMC10681739

What was measured:
[1] = molecular target: T1, ETS1 (UniProt P14921); assay: ETS1 binding intensity (PBM fluorescence), ETS1 alone (arbitrary fluorescence units); higher = stronger binding; settings: ETS1 concentration 1 nM; RUNX1 concentration 0 nM
T1 sequence: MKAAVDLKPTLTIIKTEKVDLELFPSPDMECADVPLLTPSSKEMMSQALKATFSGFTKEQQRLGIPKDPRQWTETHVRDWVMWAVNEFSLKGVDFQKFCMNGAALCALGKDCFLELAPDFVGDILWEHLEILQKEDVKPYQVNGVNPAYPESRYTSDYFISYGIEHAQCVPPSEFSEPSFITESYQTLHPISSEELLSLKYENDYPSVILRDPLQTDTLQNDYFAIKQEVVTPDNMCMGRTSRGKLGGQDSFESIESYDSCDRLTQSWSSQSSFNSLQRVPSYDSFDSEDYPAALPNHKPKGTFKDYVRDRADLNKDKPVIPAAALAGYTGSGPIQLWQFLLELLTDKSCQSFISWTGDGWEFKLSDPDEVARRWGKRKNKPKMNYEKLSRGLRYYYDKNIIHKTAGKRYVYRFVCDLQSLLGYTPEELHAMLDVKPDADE

[2] = molecular target: RUNX1 (UniProt Q01196); assay: RUNX1 binding intensity (PBM fluorescence), RUNX1 alone (arbitrary fluorescence units); higher = stronger binding; settings: RUNX1 concentration 2 nM; ETS1 concentration 0 nM
Sequence of RUNX1 (Q01196 whole entry): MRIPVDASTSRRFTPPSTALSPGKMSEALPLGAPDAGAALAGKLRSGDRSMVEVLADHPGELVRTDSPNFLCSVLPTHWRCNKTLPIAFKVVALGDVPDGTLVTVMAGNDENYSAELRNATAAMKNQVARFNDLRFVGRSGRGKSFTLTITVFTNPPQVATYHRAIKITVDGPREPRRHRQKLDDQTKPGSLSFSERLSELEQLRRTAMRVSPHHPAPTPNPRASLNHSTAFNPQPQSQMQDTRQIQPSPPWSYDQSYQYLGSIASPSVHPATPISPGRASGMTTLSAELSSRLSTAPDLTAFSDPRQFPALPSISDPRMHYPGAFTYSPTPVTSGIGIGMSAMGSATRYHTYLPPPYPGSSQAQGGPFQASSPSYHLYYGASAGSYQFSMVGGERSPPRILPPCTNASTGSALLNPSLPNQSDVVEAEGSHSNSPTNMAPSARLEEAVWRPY
Description: (§1)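 Cooperative gcPBM on 36-bp genomic probes with neighbouring ETS1 and RUNX1 sites. Recombinant human RUNX1 (2 nM) was incubated alone or with ETS1 (25 nM) and detected with anti-RUNX1 antibody plus Alexa488 secondary. Values are medians over 4 replicate spots; the RUNX1+ETS1 data were normalised to the RUNX1-only data. The probes sit in constant array flanks that are not printed.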

[3] = molecular target: T1, ETS1; assay: ETS1 binding intensity (PBM fluorescence) in presence of RUNX1, normalised to ETS1-only experiment (arbitrary fluorescence units); higher = stronger binding; settings: ETS1 concentration 1 nM; RUNX1 concentration 25 nM
[4] = molecular target: RUNX1 (UniProt Q01196); assay: RUNX1 binding intensity (PBM fluorescence) in presence of ETS1, normalised to RUNX1-only experiment (arbitrary fluorescence units); higher = stronger binding; settings: RUNX1 concentration 2 nM; ETS1 concentration 25 nM
Description: as §1
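Throughout, for RUNX1 binding intensity (PBM fluorescence) in presence of ETS1, normalised to RUNX1-only experiment: Full-length recombinant human ETS1 or RUNX1 bound to double-stranded 36-bp genomic probes on microarrays, detected by protein-specific primary antibody and Alexa488 secondary, spot fluorescence as median of four replicate spots.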
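Throughout, for RUNX1 binding intensity (PBM fluorescence), RUNX1 alone: Full-length recombinant human RUNX1 bound to double-stranded 36-bp genomic probes on a high-density microarray, scored as Alexa488 fluorescence per spot via anti-RUNX1 antibody, median of four replicate spots.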

Row | Sequence | ETS1 binding intensity [1] | RUNX1 binding intensity [2] | ETS1 binding intensity [3] | RUNX1 binding intensity [4]
1 | TTCATCTCTCACTTCCTGTGGTGACGGCTGACGGGG | 4120 | 1030 | 4690 | 1660
2 | CGGGTGGTGGCAGGATGTGGGTAGGGGGCCAGGCGA | 2930 | 895 | 6860 | 2560
3 | CGATGCTTCCGGCCTCCTATTGGGTGGTTTCTTGGC | 895 | 789 | 1050 | 2040
4 | GACCAGGAAACGGGGCGTGGCGGCCGCCGTGGTTAC | 449 | 806 | 485 | 857
5 | AGCTAAACCCAGTTCCGGTGCTGTGGGGAGCTCAGA | 858 | 741 | 908 | 1990
6 | TATTTCCTGTGCACAGAAGCAGCTGGGCCGCAGAGT | 557 | 697 | 680 | 1940
7 | TGCGCGCCGGCTTCCGCTGCGGCCAGTCGGGCGGCG | 668 | 647 | 635 | 1240
8 | CCGGGAAGGCGGAAGCAGCAGAGACGCCGCAAGGCC | 1320 | 823 | 1560 | 980
9 | GGTCAGGTGGGCGTTTCCTGTGGGCGTCTCCAACTC | 1240 | 770 | 1230 | 1240
10 | CTCACTTCCCCGGCAGCTCCCTCGCCCCGACCGCAG | 406 | 1910 | 479 | 2740
11 | GATCTTCCTGCAACCCCCCGAGACAACCACCGAACA | 854 | 1090 | 887 | 1400
12 | TGGACGTAACACTCAGGAAGTGGTCAACCTTGCTGC | 2630 | 820 | 5810 | 1340
13 | AGCTGAAGGGCAGGATGTGGTTTCAGCATTCGGTGA | 3090 | 791 | 16400 | 5290
14 | TGTGCTGACTACAGGATGCTGTGGTTAGTCAGGTTG | 1690 | 809 | 13800 | 1720
15 | AACAGCACACAGGAAGTTACCGCTGAAGCAAAGGAG | 2750 | 813 | 4760 | 1250
16 | GGCAGCCGGCTTCCGGCTGTGGGTGGTGCGGGGGAC | 1370 | 676 | 1820 | 1540
17 | TAAAGAAACAGGATGACTGTGGTTTACTGCGAGCAT | 500 | 830 | 1000 | 1150
18 | CCACCCACTTCCTGCCCTAGCTAGTGTGGTATTTTT | 1050 | 907 | 1640 | 7970
19 | ACCTGCACTTCCTCCTCCCTAGACCGCACCCTTCTC | 491 | 2840 | 600 | 4300
20 | GGGCTCGGGGAGGAAGCGGTGGTTTCTCTTTGAAGC | 696 | 729 | 907 | 970

Row | Sequence | ETS1 binding intensity [1] | RUNX1 binding intensity [2] | ETS1 binding intensity [3] | RUNX1 binding intensity [4]
21 | ATACCGGCGCATCCGGATTTTGAAGCCGCAGTGGAC | 728 | 673 | 774 | 1200
22 | TGAGAAAACAGGAAGCGCCCAGTCACCACAGAAAGC | 2910 | 765 | 5290 | 1330
23 | GGTTCTCTAGGGAGAGGATGTGGGTTTGTCTCTGGG | 1820 | 791 | 6540 | 1570
24 | GGCTCGGTGCTGCTTCCTGTGTGGTCAGGATCACAG | 1870 | 846 | 4270 | 1790
25 | AAAAAGCCGGATGTGAAGGCTGTGGTTCTCAACCCG | 2880 | 745 | 6480 | 1310
26 | CACCTGGCCCGGACGGCTGCGGTCTGGAGGGCTGTC | 386 | 1650 | 792 | 2050
27 | CCCGTTCTCCGGAAGTGCGCGGGTTGGAGCTGAAGC | 4390 | 760 | 5690 | 1600
28 | GCCACAGCCGGAAGCAGGCTGACCACAAGTGCTAAG | 1880 | 1310 | 18700 | 6190
29 | TGAAGCCATGGTTTCCTGTCTGCGGCTCAGATCAAG | 1020 | 717 | 1600 | 1490
30 | AGCCACATCCTCCCTTAGGTCTGACCGCAGCTTAAC | 381 | 4190 | 2170 | 5430
31 | ACCGGCCGAGCCAACTTCCGGCCGCAGAGGCTGCCG | 5830 | 756 | 7630 | 1840
32 | CTCCGCCAGCCACCGGAACTGCGGCCCAGCAAAAAG | 2590 | 927 | 2320 | 949
33 | TTTCAAAACCCGGAAATGACCGCCAGGCTGGCATCA | 7800 | 859 | 6320 | 1380
34 | AAAGAGGAAATCACATACCCGAAAACCACATGCACA | 513 | 944 | 1050 | 1200
35 | AGGGTTACAATTTCCGTAAACCACAGAAGCAGCAGA | 550 | 1450 | 979 | 2560
36 | GCATCATCACTTCCTGTTGTGGGCAGTCGTTGCCTG | 3300 | 843 | 5100 | 2360
37 | AGAAGCTTCTACAGGAAACCACTAATGGAGACAGAG | 1440 | 782 | 1970 | 958
38 | AGCCGTTTCCGGCGCTCTACCCCGCCGCAGGCCGAG | 833 | 859 | 979 | 2300
39 | GGCCCTTCTGGGGCAGGATGTGGTGCCTGCCAAAGG | 4650 | 707 | 6110 | 891
